Compounds with a hit are over-represented: about 2.7% of the library has one in this group of screens.
Mcl1-Bid inh: disrupts binding of human Mcl-1 to Bid peptide; inhibition, % at 21.7 µM; 220,000 tested, 0.97% active; AID 1021; Q07820; TR-FRET Mcl-1/Bid-Dy647 peptide binding, 1536-well;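 active = compounds that cut the binding signal by more than half at the single screening dose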;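 note: His-tagged Mcl-1 with europium anti-His antibody binding Bid BH3 peptide; 0% = Mcl-1 plus peptide wells and 100% = peptide-only wells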
Target sequence (Q07820 whole entry, looked up): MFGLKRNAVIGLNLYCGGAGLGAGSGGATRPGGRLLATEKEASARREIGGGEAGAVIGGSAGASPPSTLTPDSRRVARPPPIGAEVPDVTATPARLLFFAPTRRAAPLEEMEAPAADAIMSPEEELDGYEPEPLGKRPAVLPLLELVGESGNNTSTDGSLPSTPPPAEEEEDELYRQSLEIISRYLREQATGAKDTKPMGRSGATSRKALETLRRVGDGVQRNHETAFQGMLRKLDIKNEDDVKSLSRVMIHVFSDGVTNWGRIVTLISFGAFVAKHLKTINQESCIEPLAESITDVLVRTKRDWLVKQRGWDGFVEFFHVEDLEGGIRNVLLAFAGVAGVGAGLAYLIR
eIF4E-4G inh: blocks eIF4E binding to eIF4G; TR-FRET eIF4E-eIF4GI(517-606) binding, 2 h; inhibition, % at 21.7 µM; 220,000 tested, 0.37% active;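 active = inhibition above about 30%, limit read from the data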;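 note: 0% = full FRET control wells and 100% = background wells lacking eIF4GI fragment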
Mcl1 Noxa PPI: Mcl-1/Noxa interaction inhibition | AID 1022 | 220,000 tested, 1.5% active | inhibition, % at 21.7 µM | TR-FRET Mcl-1/Noxa peptide binding, 2 h | Q07820;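 active = compounds that cut the protein-peptide binding signal by more than 50% relative to plate controls in a single-dose test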;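 note: His-tagged Mcl-1 with rhodamine Noxa BH3 peptide and terbium anti-His antibody; 0% = Mcl-1 plus Noxa peptide wells and 100% = peptide-only wells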
14-3-3 Bad inh: disrupts binding of bovine 14-3-3 zeta to phospho-Bad peptide | P63103 | TR-FRET 14-3-3zeta/Dy647-pBad peptide displacement, 1 h | inhibition, % at 21.7 µM | 220,000 tested, 0.71% active | AID 781;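 active = inhibition above about 70%, limit read from the data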;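 note: 0% = full 14-3-3 plus peptide FRET controls and 100% = background without 14-3-3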
Target sequence (P63103 whole entry, looked up): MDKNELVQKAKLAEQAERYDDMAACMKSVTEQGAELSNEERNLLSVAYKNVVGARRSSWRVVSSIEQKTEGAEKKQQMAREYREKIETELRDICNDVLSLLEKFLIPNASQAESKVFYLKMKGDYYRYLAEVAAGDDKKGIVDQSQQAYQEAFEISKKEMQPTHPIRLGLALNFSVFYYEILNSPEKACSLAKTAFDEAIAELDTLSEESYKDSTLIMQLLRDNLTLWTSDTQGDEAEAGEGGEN
Mcl-1 Bim block: human Bim-Mcl-1 interaction inhibition; inhibition, % at 10 µM; 190,000 tested, 0.1% active; Q07820; AID 1009; Bead-based flow cytometry, Bim peptide-Mcl-1 binding; in the data active = inhibition above about 40%;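 note: 0% = no compound tracer wells and 100% = peptide blocker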
Pf gametocyte: P. falciparum stage V gametocyte viability inhibition; P. falciparum stage V gametocytes, ATP luminescence, 24 h; inhibition, % at 10.9 µM; 150,000 tested, 0.065% active; AID 743093;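 active = inhibition above the mean plus 3 SD of compounds within the control limits, set per campaign, cut at about 38% in these data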;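 note: 0% = DMSO wells and 100% = medium only without gametocytes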
* hit, by the source's call; · = no result shown; + = active, no number; [ ] = dose if it differs, or a comment.

SMILES | Mcl1-Bid inh | eIF4E-4G inh | Mcl1 Noxa PPI | 14-3-3 Bad inh | Mcl-1 Bim block | Pf gametocyte
COc1ccccc1N1CCN(C2CCN(C(=O)c3cccs3)CC2)CC1 | 58* | 2 | 8 | 54 | 1 | ·
CC(C)CNc1nc(Oc2ccc(=O)[nH]n2)nc(N(C)C)n1 | -29 | -9 | -8 | 91* | -3 | ·
CCCn1c(SCC(=O)NC2CCCCC2C)n[nH]c1=O (configuration not stated) | -18 | -1 | -8 | 2 | 0 | ·
CCCCC(=O)Nc1cccc(NC(=O)c2ccc3c(c2)OCO3)c1 | 63* | 7 | 24 | -3 | -3 | 9
CO/N=C/NC(=O)c1ccc([N+](=O)[O-])c(CS(=O)(=O)c2ccc(Cl)cc2)c1 | -7 | 5 | 65* | 30 | -1 | -17
COc1cc(/C=C2\SC(c3ccc(C)cc3)=NC2=O)cc(OC)c1OC | -3 | -19 | · | 0 | -6 | ·
COc1cccc(C(=O)NCC(=O)N/N=C/c2cccc(OC(=O)c3ccc([N+](=O)[O-])cc3)c2)c1 | -15 | -5 | 6 | 13 | -1 | ·
Cc1cccc(OC(C)C(=O)NCc2ccc(S(N)(=O)=O)cc2)c1 (configuration not stated) | -23 | 2 | 3 | -10 | -2 | 22
CC1CN(C(=O)Nc2ccc(Br)cc2Cl)CC(C)O1 (configuration not stated) | 1 | 3 | 10 | 2 | -1 | -3
COc1ccc(OC)c(S(=O)(=O)Nc2ccc(O)c3ccccc23)c1 | -20 | 8 | 51* | 6 | 0 | ·
O=C(NCc1ccco1)c1sc(=S)n2c1[nH]c(=O)c1ccccc12 | -30 | 4 | 73* | 43 | -2 | 18
C=CCN(CC=C)C(=S)NC(=O)c1ccc(C)c(Br)c1 | -49 | 0 | -36 | -11 | -2 | -1
NC(=O)C1CCCN1 (configuration not stated) | -23 | -1 | 1 | -5 | -2 | 20
O=C1c2ccccc2C(=O)N1CCCCN(C(=O)c1ccco1)c1ccc(Cl)cc1 | -4 | 8 | 21 | 19 | -3 | ·
COc1ccc(/C=C(/C#N)C(=O)Nc2cccc([N+](=O)[O-])c2)cc1C(=O)O | -13 | 1 | 22 | 5 | 0 | -24
COc1ccc(C(=O)C2CCCN(Cc3cn[nH]c3-c3ccc(F)cc3)C2)cc1OC (configuration not stated) | 96* | -2 | 5 | -13 | -4 | -21
Cc1ccc([N+](=O)[O-])cc1-c1ccc(/C=C(\C#N)c2[nH]nc(N)c2C#N)o1 | 79* | 0 | 68* | 72*[fluorescence artefact?] | -11 | -14
COc1ccc(/C(C)=N/Nc2cccc(C(=O)O)c2)cc1OC | -14 | 1 | 15 | -1 | 0 | -29
O=C(CN1C(=O)/C(=C2\SC(=S)N(C3CCS(=O)(=O)C3)C2=O)c2ccccc21)Nc1ccc(F)cc1 (configuration not stated) | 78* | 4 | 78* | 49 | · | -40
CCCCCCCCCCNC(=O)CCn1[nH]c(=O)c2ccccc2c1=O | · | · | · | · | · | -14
O=C(Nc1ccccc1)c1cccc(N2C(=O)CCC2=O)c1 | 4 | 3 | 1 | 1 | 0 | ·
CCOC(=O)/C=C/C(=O)Nc1cccc([N+](=O)[O-])c1 | -8 | 17 | 66* | 16 | 0 | ·
COc1ccc(CCNC(=O)CCNC(=O)c2ccc(Cl)cc2)cc1OC | 9 | 8 | 7 | -3 | -3 | -12
CC(C)[C@H](NC(=O)NCCC1=CCCCC1)C(=O)O | 94* | 0 | -1 | 2 | · | 11
Cc1ccccc1-n1c(=O)c2ccccc2n2cnnc12 | -5 | 7 | 15 | 1 | -2 | -13
SMILES | Mcl1-Bid inh | eIF4E-4G inh | Mcl1 Noxa PPI | 14-3-3 Bad inh | Mcl-1 Bim block | Pf gametocyte
Cc1ccc(NCc2ccco2)cc1C | 9 | 2 | 15 | 71* | -2 | 6
CCOc1ccccc1NC(=O)N1CCC(NC(=O)c2cccc(C)c2)CC1 | -18 | 56* | 47 | 80*[fluorescence artefact?] | -2 | ·
COc1ccc2c(c1)c(=O)oc1cc(OCC(=O)N3CCc4ccccc4C3)ccc12 | 53* | 13 | 58* | 18 | -5 | 23
Cc1ccc(C)c2nc3sc(C(=O)N4CCOCC4)c(N)c3cc12 | -55 | 2 | 60* | 8 | 0 | 20
CN(C)c1ccc(N=Nc2nc3ccccc3n2C)cc1 | -88 | -13 | -56 | -15 | · | 49*
Oc1ccc(Nc2nc3ccccc3nc2Nc2ccc(O)cc2)cc1 | 24 | 0 | 82* | 62 | 1 | ·
CC1Cc2ccccc2N1C(=O)CSc1nnc(Cn2nnc3ccccc32)n1C (configuration not stated) | -6 | 3 | 1 | 4 | -2 | 16
CCN1CCN(Cc2c(O)c(Cl)cc3c(C)cc(=O)oc23)CC1 | -30 | -5 | 0 | 0 | 0 | 0
CC(=O)N1N=C(c2ccc(Cl)cc2)CC1c1ccco1 (configuration not stated) | -40 | -2 | -20 | 6 | · | 10
CCOC(=O)Cn1c2ccc(OC)cc2c2nc3ccccc3nc21 | 59* | -33 | 26 | 35 | 3 | 17
O=[N+]([O-])c1ccccc1NC(=S)N/N=C/c1ccc(O)c(O)c1 | -97 | -6 | 55* | -10 | 0 | -27
COc1ccc(CN2CCN(C(=O)c3cc(OC)c(OC)c(OC)c3)CC2)cc1OC | 33 | 8 | 13 | 21 | 0 | ·
CCC(=O)N(Cc1c(C)nn(-c2ccccc2)c1Cl)c1ccc(Cl)cc1 | -14 | 16 | -3 | -4 | -1 | -13
CCOc1ccccc1OCCOCCN1CCN(Cc2ccccc2)CC1 | 31 | 3 | 17 | 84* | 4 | ·
CCOc1ccc2nc(NC(=O)/C=C/c3ccc4c(c3)OCO4)sc2c1 | 60* | 16 | 56* | 40 | 0 | -7
Cc1ccc(C(=O)COC(=O)CNC(=O)c2ccc(N3C(=O)c4ccccc4C3=O)cc2)cc1C | 17 | 2 | 83* | 18 | -6 | 17
S=C(Nc1ccc(Cl)cc1Cl)NC1CCN(Cc2ccccc2)CC1 | -80 | -3 | 0 | 4 | -9 | -3
Cc1noc(NS(=O)(=O)c2ccc(N3Cc4ccccc4C3=O)cc2)c1C | -29 | 1 | 14 | +[fluorescence artefact?] | -1 | ·
Cc1cc(C(=O)OCC(=O)Nc2sc3c(c2C#N)CCC(C)C3)c2ccccc2n1 (configuration not stated) | 38 | 7 | 93* | -10 | 0 | ·
O=C(CCS(=O)(=O)c1cccs1)N1CCN(c2ccc(F)cc2)CC1 | -32 | 0 | 6 | 1 | -2 | ·
CN(C1CCS(=O)(=O)C1)S(=O)(=O)c1ccccc1 (configuration not stated) | -16 | -2 | 1 | -5 | 0 | 38*
CCCS(=O)(=O)N1CCN(CC2CC3C=CC2C3)CC1 (configuration not stated) | -8 | 2 | 18 | 72* | 2 | 8
COc1cccc(C2NC(=O)NC(C)=C2C(=O)Nc2ccc(C)cc2)c1OC (configuration not stated) | -12 | 0 | -15 | 8 | 0 | -2
CN1CCC(=O)N(CCSc2ccc(Br)cc2)CC1 | -76 | 0 | 10 | 1 | · | ·
CCCCC[C@H](O)/C=C/[C@@H]1[C@@H](C/C=C\CCCC(=O)OC)[C@@H](O)C[C@H]1O | 98* | 88* | 43 | 91* | 0 | ·
